This is a sample that favours compounds with a hit; in the whole collection about 2.6% have one here.
KKLEB tox: CF airway cell cytotoxicity counter-screen | KKLEB CF airway cells viability, ATPlite luminescence, overnight; stronger effect = lower value; cells stimulated with P. aeruginosa culture filtrate | activity change (cytotoxicity), % at 5 µM | 0.36% of 360,000 active;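 active means corrected activity change at or below -50% at 5 µM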
TROY signal inh: inhibitors of TROY-dependent NF-kB signaling; Q293 LMP1-TROYcd NF-kB luciferase reporter, 4 h; inhibition, % at 10 µM; 0.98% of 360,000 active;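 active means compounds whose plate-normalised and pattern-corrected inhibition of the luciferase reporter signal at the single screening dose is 50% or more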
LGR2 inh: inhibitors of bursicon-induced Drosophila LGR2 receptor cAMP signaling; HEK293 LGR2, CRE-luciferase, bursicon-stimulated, 4 h; inhibition, % at 9.99 µM; 0.35% of 380,000 active;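 active means drop in luminescence signal, shown as inhibition above about 50% in the replicate tests, limit read from the data, passing the limit was not always enough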;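 further: agonist challenge used bursicon conditioned medium at about half maximal strength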
TWEAK-Fn14 inh: TWEAK-Fn14 signaling inhibition; TWEAK-stimulated Fn14 reporter cells, luciferase luminescence, 8 h; inhibition, % at 10 µM; 2% of 360,000 active; AID 1159606; in the data active means inhibition above about 50%
CF NFkB inh: inhibitors of cystic fibrosis induced NF-kB; KKLEB NF-kB-GFP reporter, PAF-induced, GFP fluorescence overnight; inhibition, % at 5 µM; 0.86% of 360,000 active; AID 588850;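 active means at least 50% inhibition at 5 µM, scaled per plate between neutral and stimulator controls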;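 further: PAF is a Pseudomonas aeruginosa culture filtrate used as stimulus; plate controls were PAF-stimulated DMSO wells for no effect and unstimulated DMSO wells for full effect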
EWS-Fli block: EWS/Fli transcriptional activity inhibition; A673 NR0B1-luciferase reporter, viability-normalised; inhibition, % at 12.6 µM; 0.67% of 350,000 active;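 active means mean inhibition of at least 50% after viability correction, with every replicate also passing that limit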;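 further: firefly luciferase signal divided by Alamar Blue viability fluorescence both relative to DMSO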
Starred values were filed as active, the others as inactive; . = no result given.

SMILES	KKLEB tox	TROY signal inh	LGR2 inh	TWEAK-Fn14 inh	CF NFkB inh	EWS-Fli block
Cc1ccc(N(C)C(=O)C2CCCN2S(=O)(=O)c2ccc3c(c2)n(C)c(=O)c(=O)n3C)cc1 (stereo unspecified)	2	-5	-3	66*	-4	1
COc1ccc(OC)c(NC(=O)C2(C)CCN2C(=O)Cc2ccc(Cl)cc2Cl)c1 (stereo unspecified)	-22	13	-8	65*	17	1
CCOc1ccc2c(c1)c(N=Nc1cccc(C(=O)O)c1)c(O)n2C	-1	-26	-78	-42	-20	.
C=CC(=O)Nc1cccc(Oc2ccnc(Nc3ccc(N4CCN(C)CC4)cc3)n2)c1	-24	16	23	-7	63*	5
O=C(NC(=S)Nc1ccc2c(c1)OCCO2)c1ccccc1F	-4	-34	-63	-19	-28	-66
Cc1c(Cl)cccc1NC(=S)NCCc1ccc(F)cc1	3	-2	3	71*	8	2
O=S(=O)(Nc1ccc2c(c1)OCCO2)c1cccc(F)c1	2	40	-24	52*	4	5
COc1ccc2c3c(n(C)c2c1)[C@H](CO)N(CC1CC1)CC31CCN(C(=O)c2cccnc2)CC1	.	.	5	.	.	-2
COc1ccc(N(C(=O)c2ccncc2)S(=O)(=O)c2ccc3c4c(cccc24)C(=O)N3C)cc1	-12	64*	72*	34	46	2
C[C@@H]1CN([C@H](C)CO)C(=O)c2cc(NC(=O)Cn3cnnn3)ccc2O[C@H]1CN(C)CC1CCCCC1	.	.	10	.	.	-5
N/C(=N\S(=O)(=O)c1cc(C(F)(F)F)cc(C(F)(F)F)c1)c1ccncc1	4	4	-6	-9	-13	4
Clc1ccc(-n2ncc3c(NCC4CCCO4)ncnc32)cc1 (stereo unspecified)	-28	37	-26	60*	16	14
CCS(=O)(=O)c1cc([N+](=O)[O-])c(Sc2ccccc2NC(C)=O)s1	3	68*	30	61*	3	1
CCCCCCCc1nc2sc3c(c2c(=O)n1N)CC(C)(C)OC3	-6	-6	4	-4	8	7
CCOC(=O)N1CCN(C(=O)Nc2ccc3nc(C)c(C)nc3c2)CC1	-1	-3	.	-18	-2	.
Cc1ccc(Nc2nc(N)c3ccccc3n2)cc1Cl	-46	16	72*	68*	1	24
CCC(=O)N1CCc2cc(S(=O)(=O)CCC(=O)NCCc3ccccc3)ccc21	12	8	.	-10	-2	.
c1ccc(-c2nnsc2-c2ncc[nH]2)cc1	-3	-3	0	-4	-1	1
CC1=CN2C(c3cccc([N+](=O)[O-])c3)=NON(c3ccc(C)cn3)C2C=C1 (stereo unspecified)	-28	60*	12	-33	12	-8
COC(=O)C[C@@H]1C[C@@H]2c3cc(NC(=O)Nc4ccccc4)ccc3O[C@@H]2[C@@H](CO)O1	.	.	-2	.	.	1
CN(C)CC(=O)Nc1ccc2c(c1)[C@H]1C[C@@H](CC(=O)NC3CCCC3)O[C@H](CO)[C@H]1O2	.	.	-3	.	.	3
O=C(c1ccc2c(c1)OCO2)N1C[C@@H]2N[C@H](C1)C2c1ccc(-c2ccncc2)cc1 (stereo partly specified)	.	.	-2	.	.	0
Cc1ccc2c(COC(=O)c3n[nH]c4ccccc34)cc(=O)oc2c1	3	-20	.	18	-17	.
COC(=O)CN1C(=O)N(c2ccccc2)C(N(O)C(=O)Nc2ccccc2)C1(C)C (stereo unspecified)	-9	-27	.	0	3	.
N#C/C(=C\c1ccc([N+](=O)[O-])o1)c1nc2ccccc2[nH]1	.	.	12	.	.	59*
SMILES	KKLEB tox	TROY signal inh	LGR2 inh	TWEAK-Fn14 inh	CF NFkB inh	EWS-Fli block
CCCN1CCC(=O)N([C@H](CSc2ccccc2)CC(C)C)CC1	6	13	-22	7	-6	-113
Cc1ccc(-c2cc(C(=O)N3CCCC3)no2)cc1	-22	50*	.	83*	-26	.
CO[C@H]1CN(C)C(=O)c2cc(NC(=O)C3CCC3)ccc2OC[C@H](C)N(C(=O)NC(C)C)C[C@H]1C	.	.	0	.	.	-3
COc1ccc(-c2nc(SCC(=O)N(CC(C)C)c3c(N)n(Cc4ccccc4)c(=O)[nH]c3=O)n[nH]2)cc1	6	4	5	8	-5	-15
CC(=O)[C@@]1(O)Cc2c(O)c3c(c(O)c2[C@H](O[C@H]2C[C@H](N)[C@H](O)[C@H](C)O2)C1)C(=O)c1ccccc1C3=O	-53*	66*	98*	95*	-28	59*
COc1ccc(C2CC(=O)N(CC(=O)NCC3CCCO3)c3ccccc3S2)cc1 (stereo unspecified)	8	52*	2	47	-6	-7
CC(=O)c1c(C)[nH]c(C(=O)NCc2ccccc2Cl)c1C	-2	-14	.	-8	-19	.
CC(=O)c1sc(NC(=O)C=C(C)C)nc1C	5	-39	.	-12	-9	.
CC(C)N1CCC2(CC1)N=C(c1ccc3c(c1)OCO3)CC(c1cc(Cl)ccc1O)N2 (stereo unspecified)	-31	4	.	51*	27	.
CCOC(=O)Nc1nc2ccc(Cn3cccc3)cc2[nH]1	-4	-18	-33	-3	38	51*
COC(=O)C1=C(C(=O)OC)[C@@H]2N(Cc3ccccc3)c3ccccc3[C@@]23C[C@@H](C(=O)OC)N(C(=O)c2cccs2)C3=N1	-16	29	1	61*	38	19
c1ccc(CNc2nc(Oc3ccncc3)c3sccc3n2)cc1	-9	-10	-21	99*	-16	4
O=C(CN1CCCC1c1ccc2c(c1)OCCO2)NC(=O)Nc1ccccc1 (stereo unspecified)	-20	60*	-23	68*	11	-10
C[C@@H]1CCCCO[C@H](CN(C)Cc2ccc(C(=O)O)cc2)[C@@H](C)CN([C@@H](C)CO)C(=O)c2cc(N(C)C)ccc2O1	.	.	8	.	.	-5
CC12CCC3C(CCC4CC(O)CCC43C)C1CC(O)C2 (stereo unspecified)	6	26	8	26	9	-6
O=[N+]([O-])c1ccc2nc(NN=Cc3ccc(O)cc3)sc2c1	-6	66*	105*	69*	34	-2

Screens deposited in PubChem BioAssay by several laboratories.
